As usually defined, the AC50 is the concentration at which the activity in the assay is half-maximal.

SMILES strings stand for the structures. Where “and” joins values, the source holds several entries; their conditions need not be identical. Identical values can stand only once. A structure can be active in one record and inactive in another. Calls of active or inactive are those of the source. How the source made its calls: active means hit-call score of the fitted dose curve at least 0.9, where 1 is the maximum; inactive means score below 0.9.

Among the data in PubChem BioAssay (EPA / NIEHS) are AC50 and outcome values, retold here.

The nature of assay [1]: ATG_NFI_CIS: Attagene CIS-FACTORIAL HepG2 Assay for human Nuclear Factor I (NFI) (AID 2282989). The note with it: HepG2 cis-regulatory reporter, NFI response element transcription; actives raise or lower the signal. In outline:
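Read-out: reporter mRNA via RT-PCR plus capillary electrophoresis with fluorescence detection. Transiently transfected HepG2 (endogenous TF activity on cis promoters), 24 h compound exposure; gain or loss of signal fitted against DMSO.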

Assay [2] in a line: ATG_NF_kB_CIS: Attagene CIS-FACTORIAL HepG2 Assay for human Nuclear Factor Kappa B (NF-kB) (AID 2282991). The note with it: HepG2 Attagene cis-factorial NF-kB reporter mRNA; actives raise or lower the signal. In outline: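 DMSO served as negative control and baseline for bidirectional curve fitting. Transiently transfected HepG2 cells were dosed for 24 h, then reporter transcripts were measured by RT-PCR with capillary electrophoresis detection.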

Assay [3] in a line: ATG_NRF2_ARE_CIS: Attagene CIS-FACTORIAL HepG2 Assay for human Nuclear Factor Erythroid 2 Related Factor 2 (NFR2) response to Antioxidant Response Elements (ARE) (AID 2282992).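 On AC50: reporter mRNA level measured by RT-PCR and capillary electrophoresis fluorescence.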 The note with it: HepG2 Attagene ARE/NRF2 reporter, transcription factor activity; actives raise or lower the signal. In outline: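 Multiplexed reporter mRNA profiling in HepG2 after a 24 h chemical exposure. Curves fitted in both directions relative to DMSO negative control.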

Assay [4] in a line: ATG_Oct_MLP_CIS: Attagene CIS-FACTORIAL HepG2 Assay for human Octamer-Binding Transcription Factor (Oct) (AID 2282993). The note with it: HepG2 Attagene cis-factorial Oct reporter, mRNA; actives raise or lower the signal. In outline:
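Read-out: reporter mRNA via RT-PCR plus capillary electrophoresis of 6-FAM-labelled fragments. Transiently transfected HepG2, 24 h exposure, endogenous TF activity on cis elements. Gain or loss of signal fitted relative to DMSO.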

Assay [5] has as its target Cellular tumor antigen p53 (Homo sapiens) (UniProt P04637). Briefly: ATG_p53_CIS: Attagene CIS-FACTORIAL HepG2 Assay for human p53 Transcription Factor (AID 2282994). The note with it: HepG2 p53 cis-element reporter, Attagene mRNA; actives raise or lower the signal. An outline of the steps:
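Multiplexed reporter mRNA assay in human HepG2 liver cells; cis-regulated units report endogenous factor activity. Values come from bidirectional curve fitting against DMSO negative control after 24 h treatment.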

Assay [6] in a line: BSK_3C_TissueFactor: BioMAP Diversity Plus: 3C Assay for Tissue Factor Biomarker Activity (AID 2282997). The note with it: BioMAP 3C HUVEC, tissue factor biomarker readout; actives raise or lower the signal. In outline:
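Values derive from bidirectional curve fitting against DMSO of Tissue Factor ELISA signals, taken 24 h after dosing primary human umbilical vein endothelial cells.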

A short description of assay [7]: BSK_3C_uPAR: BioMAP Diversity Plus: 3C Assay for Urokinase-type plasminogen activator receptor (uPAR) Biomarker Activity (AID 2282998). The note with it: BioMAP 3C HUVEC, uPAR biomarker ELISA; actives raise or lower the signal. In outline:
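HUVEC primary cells; 24 h post-dose; uPAR by ELISA; gain or loss of signal fitted bidirectionally vs DMSO baseline.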

Assay [8] is described as follows: BSK_3C_VCAM1: BioMAP Diversity Plus: 3C Assay for Vascular cell adhesion molecule 1 (VCAM1) Biomarker Activity (AID 2282999). The note with it: BioMAP 3C HUVEC, VCAM1 ELISA, cytokine-stimulated; actives raise or lower the signal. An outline of the steps: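 Human umbilical vein endothelial cells (3C system), biomarker read by ELISA 24 h after dosing; bidirectional fit against DMSO baseline. Cytotoxicity tracked by SRB total-protein staining in parallel cultures at biomarker time.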
For orientation: ELISA stands for enzyme-linked immunosorbent assay.

Assay [9] in a line: BSK_4H_Eotaxin3: BioMAP Diversity Plus: 4H Assay for Eotaxin 3 Biomarker Activity (AID 2283000).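 On outcome: CCL26 protein level quantified by ELISA in parallel with SRB cytotoxicity check.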 The note with it: primary human endothelial cells (HUVEC); actives raise or lower the signal. In outline:
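Endothelial primary cells (human umbilical vein) exposed to compound for 24 h. ELISA detection of Eotaxin-3.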

Assay [10] concerns the target Myc proto-oncogene protein (Homo sapiens) (UniProt P01106). Briefly: ATG_Myc_CIS: Attagene CIS-FACTORIAL HepG2 Assay for human Myelocytomatosis (Myc) Proto-Oncogene Transcription Factor (AID 2282990). The note with it: HepG2, Attagene cis-reporter transcription factor activity; actives raise or lower the signal. An outline of the steps: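 Fluorescence intensity of reporter-specific cDNA fragments, separated by capillary electrophoresis, gives the signal. Transfected HepG2 cells carrying cis-promoter reporter constructs are incubated with compound for 24 h; DMSO serves as baseline.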

Chain of Myc proto-oncogene protein (Homo sapiens) (P01106 whole entry, looked up, the tested form may be a part): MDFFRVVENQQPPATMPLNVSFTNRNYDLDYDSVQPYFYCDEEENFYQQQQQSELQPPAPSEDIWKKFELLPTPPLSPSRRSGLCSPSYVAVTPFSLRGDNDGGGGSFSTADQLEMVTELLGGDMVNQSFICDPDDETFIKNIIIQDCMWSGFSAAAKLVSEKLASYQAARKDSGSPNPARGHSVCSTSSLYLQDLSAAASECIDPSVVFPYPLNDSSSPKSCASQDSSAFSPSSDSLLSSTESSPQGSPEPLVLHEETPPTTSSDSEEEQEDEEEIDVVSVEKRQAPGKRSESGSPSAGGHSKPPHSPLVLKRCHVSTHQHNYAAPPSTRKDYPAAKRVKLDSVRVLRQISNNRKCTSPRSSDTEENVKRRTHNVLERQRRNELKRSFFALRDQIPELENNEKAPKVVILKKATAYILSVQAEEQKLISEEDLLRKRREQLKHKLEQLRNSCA
Chain of Cellular tumor antigen p53 (Homo sapiens) (P04637 whole entry, looked up): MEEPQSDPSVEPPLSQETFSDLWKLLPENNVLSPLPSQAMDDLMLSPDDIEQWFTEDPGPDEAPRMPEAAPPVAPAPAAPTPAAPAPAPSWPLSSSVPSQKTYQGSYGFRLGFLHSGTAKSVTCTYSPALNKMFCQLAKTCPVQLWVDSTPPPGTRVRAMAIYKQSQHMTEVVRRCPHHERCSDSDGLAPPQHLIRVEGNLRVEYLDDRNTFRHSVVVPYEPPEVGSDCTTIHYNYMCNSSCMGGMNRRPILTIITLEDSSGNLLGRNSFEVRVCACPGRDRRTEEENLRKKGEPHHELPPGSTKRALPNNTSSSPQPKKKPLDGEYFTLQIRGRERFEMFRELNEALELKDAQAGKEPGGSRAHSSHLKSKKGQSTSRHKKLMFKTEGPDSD

With `OCCC(F)(F)C(F)(F)C(F)(F)C(F)(F)C(F)(F)C(F)(F)C(F)(F)C(F)(F)F`, the AC50 in assay [1] was 46 µM (active) and 150 µM (active); in assay [2], 24.4 µM (active); in assay [3] it was 24.6 µM (active) and 37.3 µM (active); in assay [4], 46.6 µM (active) and 113 µM (active); in assay [5], 150 µM (active); in assay [6], 43.1 µM (active) and 10.6 µM (active). Also, the half-maximal activity concentration (AC50) in assay [7] is 19.5 µM (active) and 16.5 µM (active); in assay [8], 30 µM (active) and 21.8 µM (active); in assay [9] it was 46 µM (active) and 14.9 µM (active). Further, the compound was classed as inactive in assay [2], in assay [5], in [6], in [7], in assay [8] and in assay [9].

In the case of `CCC(=C(c1ccc(O)cc1)c1ccc(OCCN(C)C)cc1)c1ccccc1`, the compound was classed as inactive in assay [1], in assay [2], in assay [3] and in [4]. In addition, the AC50 in assay [3] is 5.93 µM (active) and 1.95 µM (active) and 1.77 µM (active); in assay [4], 7.1 µM (active) and 11.1 µM (active); in assay [6], 11 µM (active); in assay [7], 7.66 µM (active); in assay [8] it was 11.9 µM (active); in [9], 7.42 µM (active).

For the compound `CCc1ccc(CCOc2ccc(CC3SC(=O)NC3=O)cc2)nc1` (configuration not stated), the result in [10], in assay [2], in assay [3], in [4], in [5] and in [6] was inactive. The result in [7], in assay [8] and in [9] was inactive. In addition, the AC50 in [3] is 25.6 µM (active).

Regarding `CC(=O)CC(C)(C)O`, the result in assay [1], in assay [2], in assay [3], in assay [4], in [5] and in assay [6] was inactive. Moreover, the outcome in assay [7], in assay [8] and in [9] was inactive.

With `CCCCCCCCOC(=O)CCCCCCCCC(=O)OCCCCCCCC`, the call in assay [1], in assay [2], in assay [3], in [4], in assay [5] and in assay [6] was inactive. Also, the outcome in assay [7], in [8] and in assay [9] was inactive.

Regarding `COc1cc(CCC(=O)CC(=O)CCc2ccc(O)c(OC)c2)ccc1O`, the outcome in assay [1] and in [2] was inactive. The concentration at half-maximal activity (AC50) is 24.8 µM (active) in assay [3], 68.8 µM (active) in [4] and 100 µM (active) in assay [5].

On to `CCCCC(CC)COC(=O)CCCCC(=O)OCc1ccccc1` (configuration not stated), for which the compound was called inactive in assay [1], in assay [3], in [4], in assay [5], in [6] and in assay [7]. Also, the result in assay [8] and in assay [9] was inactive.

On to `CCCCCCCC(=O)O`, for which the result in assay [1], in assay [10], in [3], in assay [4], in [5] and in assay [6] was inactive. For the same compound, the outcome in assay [7], in assay [8] and in [9] was inactive.

On to `c1ccc2c(c1)Cc1ccccc1-2`, for which the outcome in [1], in assay [10], in assay [2], in assay [3], in [4] and in [5] was inactive. Moreover, the outcome in assay [7], in [8] and in assay [9] was inactive. Also, the AC50 in assay [6] was 4.37 µM (active).

Consider `CCCOc1sc(C(=O)N2CCC(c3cc(CN)ccc3F)CC2)c(C)c1Br`, for which the compound was called inactive in [1], in [10], in [2], in assay [4] and in [5]. Besides, the AC50 in assay [3] was 1.49 µM (active); in [6], 9.59 µM (active); in [7], 5.41 µM (active); in assay [8], 7.38 µM (active); in assay [9], 9.89 µM (active).

With `N#C[C@@H]1CC(F)(F)CN1C(=O)CNC1CC2CCC(C1)N2c1ncccn1` (some centres not stated), the call in [1], in assay [2], in assay [3], in assay [4], in [5] and in assay [6] was inactive. For the same compound, the outcome in assay [7], in assay [8] and in assay [9] was inactive.

As for `COc1ccc([N+](=O)[O-])cc1N`, the compound was classed as inactive in assay [1], in assay [2], in assay [3], in assay [4], in assay [5] and in [6]. Moreover, the outcome in assay [7], in [8] and in [9] was inactive.

For the compound `Oc1cc2ccccc2c2ccccc12`, the call in assay [1], in [2], in assay [3], in [4] and in assay [5] was inactive. Also, the AC50 in assay [6] was 8.37 µM (active); in assay [7], 11.2 µM (active); in [8] it was 8.07 µM (active); in assay [9] it was 7.88 µM (active).

Turning to `CC(=O)NC1(c2cccc(F)c2)CCN(CC[C@@]2(c3ccc(Cl)c(Cl)c3)CN(c3ccccc3)C(=O)CO2)CC1`, the AC50 is 41.7 µM (active) in assay [1]; 61.5 µM (active) in [10]; 55 µM (active) in [2]; 9.13 µM (active) in assay [3]; 37.3 µM (active) in [4]; 18.4 µM (active) in assay [5]. Also, the half-maximal activity concentration (AC50) is 20.4 µM (active) in [7], 24.2 µM (active) in assay [8] and 27.1 µM (active) in assay [9]. For the same compound, the result in assay [6] was inactive.

As to `C#C[C@]1(O)CC[C@H]2[C@@H]3CCC4=CC(=O)CC[C@@H]4[C@H]3CC[C@@]21C`, the outcome in assay [1], in assay [10], in [2], in assay [3], in assay [4] and in assay [5] was inactive. In addition, the result in assay [8] and in [9] was inactive. Besides, the concentration at half-maximal activity (AC50) is 100 µM (active) and 79.6 µM (active) in assay [3]; 15.3 µM (active) in assay [6]; 5.42 µM (active) in assay [7].

As for `CCCCCCC(=O)O`, the compound was called inactive in assay [1], in assay [3], in assay [4], in assay [5], in assay [6] and in [7]. Also, the outcome in assay [8] and in [9] was inactive.

In the case of `CC(O)C(=O)O` (configuration not stated), the call in assay [1], in assay [10], in assay [2], in assay [3], in assay [4] and in assay [5] was inactive.
